Inhibition data for 92 compounds are collected here from PubChem BioAssay AID2013 (Sanford-Burnham Center for Chemical Genomics, 2009).

Out of some 290,000 compounds screened, about 370 (0.13%) were called active. The full list was thinned out, with actives kept by preference. Potency and affinity values are given separately. A number with no mark means an inactive call.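 Rule for the calls: active = spots per cell inhibited over 60%, with over 100 cells counted and total cytoplasm intensity under 500,000; inconclusive = wells with under 100 cells, flagged as likely toxic; inactive = the rest.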

G-protein coupled receptor 55 (Homo sapiens), sequence (Q9Y2T6 whole entry, looked up): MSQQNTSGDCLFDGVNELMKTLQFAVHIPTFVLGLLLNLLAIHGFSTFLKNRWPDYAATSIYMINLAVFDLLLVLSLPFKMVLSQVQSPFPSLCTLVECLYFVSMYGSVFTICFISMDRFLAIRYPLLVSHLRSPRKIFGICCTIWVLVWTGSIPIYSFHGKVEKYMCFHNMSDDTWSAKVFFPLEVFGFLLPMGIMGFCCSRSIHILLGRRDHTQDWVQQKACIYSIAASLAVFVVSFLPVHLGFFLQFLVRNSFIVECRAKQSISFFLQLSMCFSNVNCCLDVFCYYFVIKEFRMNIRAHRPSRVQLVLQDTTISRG

The test addresses G-protein coupled receptor 55 (Homo sapiens) (UniProt Q9Y2T6). The test is described as follows: inhibition of LPI-stimulated GPR55 beta-arrestin translocation – imaging, U2OS, beta-arrestin-GFP, LPI agonist, primary screen (AID 2013).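 Note: U2OS cells stably carrying GPR55 and arrestin-GFP stimulated by 5 µM LPI near EC80; imaged beta-arrestin-GFP aggregate spots per cell after agonist stimulation; plate controls were LPI-stimulated DMSO wells for no effect and DMSO wells without LPI for full effect.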 The following applies: LPI antagonism, at 10 µM, stronger effect = higher value.
`Cc1nc(COc2ccc(C(=O)Nc3ccccc3N3CCOCC3)cc2)cs1`: the inhibition is 2.8%.

In the case of `COCCNC(=S)N(CCc1c(C)[nH]c2ccc(Cl)cc12)Cc1cccs1`, the inhibition is 21.1%. Next, `COC(=O)C1=C(C)OC(N)=C(C#N)C1c1ccccc1F` (configuration not stated): 9%; `O=[N+]([O-])c1c(Nc2ccc(O)cc2)cc(Cl)c2nonc12`: 90.4% (active); `C=CCN1C(=O)N/C(=C/c2ccc(C)o2)C1=O`: 6.7%.

Take `CC(C)(C)C1=CC=C(C(C)(C)C)C(=O)C1=O`: the inhibition was -11.4%. With `CN(C)CCN(Cc1ccccc1)c1nccc(N(C)C)c1C#N`, the inhibition is 7.4%.

Consider `O=C(Nc1cccc(F)c1)NC1CCN(Cc2ccccc2)CC1`, for which the inhibition was 6%. Next, `COc1cc(-c2cc(C(=O)Nc3ccccc3N3CCOCC3)c3ccccc3n2)cc(OC)c1OC`: 17.1%; `N#CC1=C2N=C(N)c3ccccc3N2C2=C(C(=O)CCC2)C1c1ccc(F)cc1` (configuration not stated): 13.1%; `COc1ccccc1Nc1nc(N)nc(-c2cc3ccccc3o2)n1`: 8.7%. Next, `CNc1nc(NCc2ccccc2)c2ccccc2n1`: 5.4%. Turning to `CC1=CC(C)(C)N2C(=O)C3(NCCc4c3[nH]c3ccccc43)c3cccc1c32` (configuration not stated), the inhibition is 18.2%. Next, `CC(=O)NC1=NC(=O)/C(=C/c2cn(C(C)=O)nc2-c2ccccc2)S1`: 100% (active). The same measure for `Cc1ccc(NC(=O)C2C3C=CC4(O3)C2C(=O)N(CCCN2CCCCC2)C4C(=O)NC2CCCCC2)cc1C` (configuration not stated): 1.2%; for `Cc1ccc(SCC(=O)N(C)C2CCS(=O)(=O)C2)cc1` (configuration not stated): -5.3%. With `CSc1nnc(-c2sccc2OCc2ccc(C)cc2)n1C`, the inhibition was 28.1%. `Nc1nc(C23CC4CC(CC(Cl)(C4)C2)C3)cs1`: the inhibition is -9.3%.

With `COc1cc(OC)cc(C(=O)N2CCN(C(=O)c3cccs3)CC2)c1`, the inhibition was -11.9%. Take `O=C(Cn1c(=O)c(=O)n(Cc2ccccc2)c2ccc(Cl)cc21)Nc1cccc(F)c1`: the inhibition is -4.5%. Consider `CN1C(=O)/C(=C\c2cc(N=Nc3ccccc3)ccc2O)SC1=S`, for which the inhibition is 19.5%. Next, `COc1cc(C(=O)N2CCN(C(=O)c3cccc4ccccc34)CC2)cc(OC)c1OC`: 4.5%; `O=C(COc1ccccc1F)NCC(c1ccco1)N1CCCC1` (configuration not stated): 24.1%; `COC(=O)CSc1nc(NCC(C)C)nc(N2CCOCC2)n1`: -2.9%. The same measure for `O=C(c1cccc(Oc2ccc([N+](=O)[O-])cc2Cl)c1)N1CCOCC1`: -4.4%; for `COC(=O)C1=C(N)Oc2c(oc(CO)cc2=O)C1c1ccc(F)cc1` (configuration not stated): 6%; for `O=C(O)c1ccc(C2(c3ccc(C(=O)O)cc3)OC(=O)c3ccccc32)cc1`: -10.8%. The same measure for `Cc1cc(C)nc(SC2CC(=O)N(c3ccc(Cl)cc3)C2=O)n1` (configuration not stated): 20.8%; for `COC(=O)c1ccc(C#Cc2ccccc2)o1`: -12.1%. Take `Cc1cc(C)cc(-c2nnc(SCC(=O)c3ccc4c(c3)OCCO4)o2)c1`: the inhibition was -7.3%. Next, `O=[N+]([O-])c1ccc(N/N=C\c2cccn2-c2ccccc2)nc1`: 89.6% (active). As for `Cc1cc(OCC(=O)Nc2ccc(CN3CCOCC3)cc2)c2c(C)c(C)c(=O)oc2c1`, the inhibition was 18.4%.

For `CC(C)=NNc1nc2c(c(=O)[nH]c(=O)n2C)n1CCc1ccccc1`, the inhibition was -4.6%. As for `CCOC(=O)c1nc(Nc2ccc(C)cc2)c2ccccc2n1`, the inhibition was 11.6%. Consider `Cc1[nH]nc(SCC(=O)N2CCCCC2)c1[N+](=O)[O-]`, for which the inhibition was -23.3%. The same measure for `CCOc1ccccc1C1c2[nH]c3ccccc3c2C[C@H]2C(=O)N(C3CCN(Cc4ccccc4)CC3)CC(=O)N12` (some centres not stated): -0.7%; for `COc1ccc(-c2cc(N)n(S(=O)(=O)c3ccc(F)cc3)n2)cc1OC`: 1.3%; for `O=C(NCc1ccc2c(c1)OCO2)c1nc(Cn2cc([N+](=O)[O-])cn2)no1`: -20%.

For the compound `c1ccc(-c2ccc(-c3nccc4ccccc34)[nH]2)cc1`, the inhibition was 36%. In the case of `CC(=O)N1CCc2cc(Br)cc(S(=O)(=O)NCCN3CCCCC3C)c21` (configuration not stated), the inhibition is 10.5%. Next, `CN(C)c1ccc(C2(c3ccc(N(C)C)cc3)OC(=O)c3cc(N)ccc32)cc1`: 6.1%; `CCCCOc1ccccc1NC(=O)c1ccco1`: 13.2%; `O=S(=O)(CCC1CCCCN1)c1ccccc1` (configuration not stated): 0.5%. Turning to `COc1cc(C2c3c(oc4cc(C)c(C)cc4c3=O)C(=O)N2c2cc(C)ccn2)ccc1O` (configuration not stated), the inhibition is 2.8%.

Take `O=C(Nc1ccccc1Cl)c1cc[n+]([O-])cc1`: the inhibition is 10.9%.

As to `Cc1cccc(N(CC(=O)N2CCN(C)CC2)S(=O)(=O)c2ccccc2)c1`, the inhibition is 9.1%.

For `O=C(NCCc1ccccc1)C1COc2ccccc2O1` (configuration not stated), the inhibition was 5.5%. For the compound `CCn1ncc(C(=O)Nc2cccc(Cl)c2)c1C`, the inhibition is 3.9%.

Consider `Cc1nn(C(C)(C)C)c(OC(=O)c2ccc(Br)o2)c1Sc1ccccc1`, for which the inhibition was -4.1%. The same measure for `Cc1cccc(C)c1-n1cccc1/C=C1\SC(=S)N(c2cccc(C(=O)O)c2)C1=O`: 21.8%.

As for `COc1ccc(-c2oc(/N=C/N3CCCC3)c(C#N)c2-c2ccc(OC)cc2)cc1`, the inhibition was 14.8%.

`CCOCc1nnc(NC(=O)c2cc(OC)c(OC)cc2[N+](=O)[O-])s1`: the inhibition is 1.7%. Next, `Nc1c(O)ccc2c1C(=O)c1ccccc1C2=O`: -0.3%; `Cc1ccc(CNC(=O)c2nnn(CC(=O)Nc3cccc(C)c3C)c2N)cc1`: 18.1%. The same measure for `C=CCc1c(C)nc(-c2ccccc2)nc1N/N=C(\C)c1ccccc1`: 8.1%; for `COC(=O)c1sccc1NC(=S)N1CCCCC1`: -4.6%; for `CCCSC(=S)NC1CCS(=O)(=O)C1` (configuration not stated): 1.1%. With `Cc1ccc(-c2nc(-c3nccc4ccccc34)oc2-c2ccccc2)cc1`, the inhibition was 25%. On to `Cc1ccc(-n2nc(C)c(=O)c(-c3ccccc3)c2NC(=O)C(C)C)cc1`, for which the inhibition is 11.6%.

For `O=C(NCC1CC1)Nc1ccc(Cl)cc1`, the inhibition was 10.7%. `c1ccc(CN2CCC(Nc3nc(-c4cccnc4)nc4ccccc34)CC2)cc1`: the inhibition was 21.2%. With `CCN(CC)CCNC(=O)c1cc2c(s1)-c1ccccc1SC2`, the inhibition was 15.9%. Next, `COc1ccccc1NS(=O)(=O)c1cc(NC(=O)CC(C)(C)C)ccc1N1CCOCC1`: 6.1%; `O=C(c1ccco1)N(CCCN1CCOCC1)c1nc(-c2ccc(F)cc2)cs1`: 28.3%; `COC(=O)c1ccc2c(c1)C(C)(C)C(/C=C/c1ccccc1O)=[N+]2C`: 11.5%.

For `N#C/C(=C\C=C\c1ccccc1[N+](=O)[O-])C(=O)NCc1ccccc1`, the inhibition was 11.1%. As for `O=[N+]([O-])c1ccc(S(=O)(=O)NCCN2CCOCC2)cc1`, the inhibition was 11.3%.

Take `COc1ccc(C(=O)C2CCCN(C(=O)c3noc4c3CCCC4)C2)c(C)c1` (configuration not stated): the inhibition was 15.3%. The same measure for `Cc1ccc(NC(=O)Nc2cc(Cl)ccc2C2COC(=O)C2=N)cc1` (configuration not stated): 7.5%; for `O=C(NCCN1CCNC1=O)C1CCC(=O)N(Cc2cccc(C(F)(F)F)c2)C1` (configuration not stated): -10.6%. In the case of `Cc1cccc(C)c1NS(=O)(=O)c1cc2c3c(c1)CC(=O)N3CCC2`, the inhibition is 6.8%. Consider `COc1ccccc1N1CCN(C2=Nc3cccc4cccc2c34)CC1`, for which the inhibition is 95.5% (active). For the compound `O=S1(=O)CC=C(CSC(=S)NC2CCS(=O)(=O)C2)C1` (configuration not stated), the inhibition was 71.8% (active).

Take `COc1ccc(S(=O)(=O)N2CCCOC2CNC(=O)C(=O)NCc2cccnc2)cc1` (configuration not stated): the inhibition was 13.9%. Next, `Cc1cc2c3c(c1)C1(SCC(=O)N1c1ccc(F)cc1)C(=O)N3C(C)(C)CC2C` (configuration not stated): 26.5%; `COc1ccc(-c2n[nH]c(C)c2-c2ccc(Cl)cc2)c(O)c1`: 12.3%. The same measure for `O=C(NCc1ccco1)C1(c2ccc(Br)cc2)CCCC1`: 1.4%. The same measure for `Cc1c(N/C(=N/S(=O)(=O)c2ccc(Cl)cc2)c2ccccc2)c(=O)n(-c2ccccc2)n1C`: -4.8%; for `Cc1ccc(S(=O)(=O)N2CC=C(C(=O)NC3CC3)CC2)cc1`: 17.2%.

`COc1cc(/C=N/NC(=O)C2CC(=O)N(c3ccc(C)cc3)C2)cc(OC)c1OC` (configuration not stated): the inhibition is 6.8%. Regarding `Oc1oc(-c2ccc(Br)cc2)nc1C=Nc1ccc(Br)cn1`, the inhibition is -0.2%.

For the compound `O=C1c2ccccc2C(=O)N1Cc1cc(-c2ccccc2)no1`, the inhibition is -7.7%. The same measure for `COc1cc(S(=O)(=O)NC2CCCC2)c(OC)cc1Cl`: -2.6%. The same measure for `COc1ccc(Cl)cc1S(=O)(=O)n1ccnc1`: 4.2%; for `Cc1c(C(=O)NC2CCCCC2C)oc2ccccc12` (configuration not stated): 0.8%; for `COc1ccc(C2CC(=O)c3cnn(-c4nc(C)cc(C)n4)c3C2)cc1OC` (configuration not stated): 6.6%.

In the case of `Cc1cccc(C)c1NC(=O)CN(C)CC(=O)Nc1cc(Cl)ccc1C#N`, the inhibition was 6.8%. The same measure for `Cc1cc(C)n(/C(=C\N(C)C)C(=O)c2ccc(Cl)cc2)n1`: 6.9%. The same measure for `Cn1ccnc1SCC(=O)N1CCc2ccccc21`: -2.6%; for `Cc1cc(C(F)(F)F)n(-c2nc(C(=O)N/N=C/c3ccc(F)cc3)cs2)n1`: -8.1%. Next, `CC(C)(C)c1ccc(O)c(N=Cc2cc3c(cc2[N+](=O)[O-])OCO3)c1`: -3.2%; `Cc1ccc(NC(=O)Nc2cnccn2)c(C)c1`: 1.4%.
